Results filed as inconclusive are left out. A call without a number means that no potency is given here. Activity calls are given as the source filed them. Calls come from the whole dose curve.
What follows are compounds tested against Acetylcholinesterase (Homo sapiens) (UniProt P22303) (assay: Acetylcholinesterase (AChE) small molecule antagonists: colormetric cell-based qHTS assay (AID 1347395; note: nearly all actives have a fitted effect of over 30% in size)). Details: SH-SY5Y cells AChE activity, colorimetric (Ellman); series mostly up to 115 µM.
Chain of Acetylcholinesterase (Homo sapiens) (P22303 whole entry, looked up): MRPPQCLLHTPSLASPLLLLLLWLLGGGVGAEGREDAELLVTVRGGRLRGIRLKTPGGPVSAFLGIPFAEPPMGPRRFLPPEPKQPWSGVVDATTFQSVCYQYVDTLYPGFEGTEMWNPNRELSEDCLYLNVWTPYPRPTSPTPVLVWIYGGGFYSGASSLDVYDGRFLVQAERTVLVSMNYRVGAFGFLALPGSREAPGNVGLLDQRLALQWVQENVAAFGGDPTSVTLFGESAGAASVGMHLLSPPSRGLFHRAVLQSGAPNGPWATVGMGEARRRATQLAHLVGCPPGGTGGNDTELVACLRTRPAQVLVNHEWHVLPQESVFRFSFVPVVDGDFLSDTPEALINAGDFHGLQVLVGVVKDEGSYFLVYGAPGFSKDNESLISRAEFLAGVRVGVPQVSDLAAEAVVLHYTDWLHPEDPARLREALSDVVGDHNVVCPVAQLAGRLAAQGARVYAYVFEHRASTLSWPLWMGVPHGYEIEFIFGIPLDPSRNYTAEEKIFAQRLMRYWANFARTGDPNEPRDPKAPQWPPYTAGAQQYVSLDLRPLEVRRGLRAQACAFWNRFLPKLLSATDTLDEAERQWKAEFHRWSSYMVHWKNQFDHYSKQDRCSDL
Summary of the method: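 SH-SY5Y cells; cpd 30 min 37 C; + DTNB/acetylthiocholine, 90 min 37 C; colorimetric thiocholine read; qHTS.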
With `Nc1cc([N+](=O)[O-])ccc1O` the Potency was “inactive”.
In the case of `CC(C)(C)c1ccc(CCC=O)cc1`, the Potency is reported as “inactive”.
In the case of `CCCCC(CC)COC(C)=O` (stereo not given), the Potency is reported as “inactive”.
In the case of `O[C@@H](COc1cccc2ncccc12)CN1CCN(C2c3ccccc3[C@@H]3[C@H](c4ccccc42)C3(F)F)CC1` (stereo not given in full), the Potency is reported as “inactive”.
In the case of `COc1ccc2c(c1)c(CC(=O)O)c(C)n2C(=O)c1ccc(Cl)cc1`, the Potency is reported as “inactive”.
In the case of `CC(=O)OC(C)C`, the Potency is reported as “inactive”.
In the case of `CC(C)=CCC/C(C)=C/C=O`, the Potency is reported as “inactive”.
With `O=S(=O)(O)c1cccc2ccccc12` the Potency was “inactive”.
`Cc1c(F)c(N2CCNC(C)C2)cc2c1c(=O)c(C(=O)O)cn2C1CC1` (stereo not given) was tested, and the Potency was “inactive”.
With `CCCC(C)C(=O)O` (stereo not given) the Potency was “inactive”.
`C[C@]12CC[C@@H]3c4ccc(O)cc4CC[C@H]3[C@@H]1CC[C@H]2O` was tested, and the Potency was “inactive”.
With `C=C1C[C@H]2[C@@H]3C=C(C)C4=CC(=O)CC[C@]4(C)[C@H]3CC[C@]2(C)[C@@]1(OC(C)=O)C(C)=O` the Potency was “inactive”.
With `CCN(CCCc1ccccc1)CCCc1ccccc1` the Potency was “inactive”.
`CCCCS(=O)(=O)N[C@@H](Cc1ccc(OCCCCC2CCNCC2)cc1)C(=O)O` was tested, and the Potency was “inactive”.
In the case of `CCCC(=O)Nc1ccc(O)c(C(C)=O)c1`, the Potency is reported as “inactive”.
`NC(=O)C1(N2CCCCC2)CCN(CCCC(=O)c2ccc(F)cc2)CC1` was tested, and the Potency was “inactive”.
`C=C(C)C1CC=C(C)C(OC(C)=O)C1` (stereo not given) was tested, and the Potency was “inactive”.
In the case of `CCOc1ccc2nc(S(N)(=O)=O)sc2c1`, the Potency is reported as “inactive”.
With `O=CCCCC=O` the Potency was “inactive”.
In the case of `COc1ccc(COC(C)=O)cc1`, the Potency is reported as “inactive”.
For `CCCOc1ccc(S(=O)(=O)N2CCN(CC)CC2)cc1-c1nc2c(CC)n(Cc3ccccn3)nc2c(=O)[nH]1`, the Potency was “inactive”.
With `COCCOCCOCCOC` the Potency was “inactive”.
With `OCCSc1ccccc1` the Potency was “inactive”.
For `CC(O)C#CC(C)O` (stereo not given), the Potency was “inactive”.
For `CO[C@H]1C=CO[C@@]2(C)Oc3c(C)c(O)c4c(O)c(c(/C=N/N5CCN(C)CC5)c(O)c4c3C2=O)NC(=O)/C(C)=C\C=C[C@H](C)[C@H](O)[C@@H](C)[C@@H](O)[C@@H](C)[C@H](OC(C)=O)[C@@H]1C`, the Potency was “inactive”.
In the case of `Cc1cc(NC(=O)C2=C(O)c3ccccc3S(=O)(=O)N2C)no1`, the Potency is reported as “inactive”.
With `Nc1c(I)cc(I)c(C(=O)N(CCC(=O)O)c2ccccc2)c1I` the Potency was “inactive”.
`O=C(c1ccccc1)c1ccc(O)cc1` was tested, and the Potency was “inactive”.
With `COc1ccc(Nc2ccccc2)c(C)c1` the Potency was “inactive”.
With `C[C@]12CCC(=O)C=C1CC[C@H]1[C@@H]3CC[C@](O)(C(=O)CO)[C@@]3(C)C[C@H](O)[C@@]12F` the Potency was “inactive”.
With `CC(C)Cn1cnc2c1c(=O)n(C)c(=O)n2C` the Potency was “inactive”.
For `CCCCC(CC)COP(=O)(O)OCC(CC)CCCC` (stereo not given), the Potency was “inactive”.
In the case of `O=C(O)[C@H](O)[C@@H](O)[C@H](O)[C@H](O)CO`, the Potency is reported as “inactive”.
`COc1cc(C=O)ccc1OC(=O)C(C)C` was tested, and the Potency was “inactive”.
With `O=c1[nH]c(=O)c2cn[nH]c2[nH]1` the Potency was “inactive”.
For `CN1C[C@H](C(=O)N[C@]2(C)O[C@@]3(O)[C@@H]4CCCN4C(=O)[C@H](Cc4ccccc4)N3C2=O)C[C@@H]2c3cccc4[nH]cc(c34)C[C@H]21`, the Potency was 19.5 µM (active).
With `OC[C@]1(O)OC[C@@H](O)[C@H](O)[C@@H]1O` the Potency was “inactive”.
With `O=C(O)P(=O)(O)O` the Potency was “inactive”.
With `c1ccc2c(c1)CCc1ccccc1N2` the Potency was “inactive”.
For `CC1(C)C(=O)N(Cl)C(=O)N1Cl`, the Potency was “inactive”.

These compounds were tested against Acetylcholinesterase (Homo sapiens) (UniProt P22303) (assay: Acetylcholinesterase (AChE) small molecule antagonists: enzyme-based qHTS assay (AID 1347397; note: nearly all actives have a fitted effect of over 55% in size)). Details: Potency: AChE enzyme activity inhibition; outcome: AChE enzyme activity inhibition; series mostly up to 115 µM.
Summary of the method: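 Tox21 library chemicals are tested in qHTS format against recombinant human AChE. The enzyme, dispensed at 50 mU/mL, sits with compound for 30 min at room temperature. A DTNB–acetylthiocholine cocktail follows, and colour is read after 10 min.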
With `Nc1cc([N+](=O)[O-])ccc1O` the Potency was “inactive”.
With `CC(C)(C)c1ccc(CCC=O)cc1` the Potency was “inactive”.
In the case of `CCCCC(CC)COC(C)=O` (stereo not given), the Potency is reported as “inactive”.
In the case of `O[C@@H](COc1cccc2ncccc12)CN1CCN(C2c3ccccc3[C@@H]3[C@H](c4ccccc42)C3(F)F)CC1` (stereo not given in full), the Potency is reported as “inactive”.
For `COc1ccc2c(c1)c(CC(=O)O)c(C)n2C(=O)c1ccc(Cl)cc1`, the Potency was “inactive”.
`CC(=O)OC(C)C` was tested, and the Potency was “inactive”.
For `CC(C)=CCC/C(C)=C/C=O`, the Potency was “inactive”.
For `O=S(=O)(O)c1cccc2ccccc12`, the Potency was “inactive”.
In the case of `Cc1c(F)c(N2CCNC(C)C2)cc2c1c(=O)c(C(=O)O)cn2C1CC1` (stereo not given), the Potency is reported as “inactive”.
`CCCC(C)C(=O)O` (stereo not given) was tested, and the Potency was “inactive”.
For `C[C@]12CC[C@@H]3c4ccc(O)cc4CC[C@H]3[C@@H]1CC[C@H]2O`, the Potency was “inactive”.
With `C=C1C[C@H]2[C@@H]3C=C(C)C4=CC(=O)CC[C@]4(C)[C@H]3CC[C@]2(C)[C@@]1(OC(C)=O)C(C)=O` the Potency was “inactive”.
In the case of `CCN(CCCc1ccccc1)CCCc1ccccc1`, the Potency is reported as “inactive”.
For `CCCCS(=O)(=O)N[C@@H](Cc1ccc(OCCCCC2CCNCC2)cc1)C(=O)O`, the Potency was “inactive”.
In the case of `CCCC(=O)Nc1ccc(O)c(C(C)=O)c1`, the Potency is reported as “inactive”.
For `NC(=O)C1(N2CCCCC2)CCN(CCCC(=O)c2ccc(F)cc2)CC1`, the Potency was “inactive”.
`C=C(C)C1CC=C(C)C(OC(C)=O)C1` (stereo not given) was tested, and the Potency was “inactive”.
In the case of `CCOc1ccc2nc(S(N)(=O)=O)sc2c1`, the Potency is reported as “inactive”.
`O=CCCCC=O` was tested, and the Potency was “inactive”.
`COc1ccc(COC(C)=O)cc1` was tested, and the Potency was “inactive”.
With `CCCOc1ccc(S(=O)(=O)N2CCN(CC)CC2)cc1-c1nc2c(CC)n(Cc3ccccn3)nc2c(=O)[nH]1` the Potency was “inactive”.
For `COCCOCCOCCOC`, the Potency was “inactive”.
`OCCSc1ccccc1` was tested, and the Potency was “inactive”.
For `CC(O)C#CC(C)O` (stereo not given), the Potency was “inactive”.
With `CO[C@H]1C=CO[C@@]2(C)Oc3c(C)c(O)c4c(O)c(c(/C=N/N5CCN(C)CC5)c(O)c4c3C2=O)NC(=O)/C(C)=C\C=C[C@H](C)[C@H](O)[C@@H](C)[C@@H](O)[C@@H](C)[C@H](OC(C)=O)[C@@H]1C` the Potency was “inactive”.
With `Cc1cc(NC(=O)C2=C(O)c3ccccc3S(=O)(=O)N2C)no1` the Potency was “inactive”.
In the case of `Nc1c(I)cc(I)c(C(=O)N(CCC(=O)O)c2ccccc2)c1I`, the Potency is reported as “inactive”.
For `O=C(c1ccccc1)c1ccc(O)cc1`, the Potency was “inactive”.
For `COc1ccc(Nc2ccccc2)c(C)c1`, the Potency was “inactive”.
In the case of `C[C@]12CCC(=O)C=C1CC[C@H]1[C@@H]3CC[C@](O)(C(=O)CO)[C@@]3(C)C[C@H](O)[C@@]12F`, the Potency is reported as “inactive”.
For `CC(C)Cn1cnc2c1c(=O)n(C)c(=O)n2C`, the Potency was “inactive”.
`CCCCC(CC)COP(=O)(O)OCC(CC)CCCC` (stereo not given) was tested, and the Potency was “inactive”.
With `O=C(O)[C@H](O)[C@@H](O)[C@H](O)[C@H](O)CO` the Potency was “inactive”.
For `COc1cc(C=O)ccc1OC(=O)C(C)C`, the Potency was “inactive”.
`O=c1[nH]c(=O)c2cn[nH]c2[nH]1` was tested, and the Potency was “inactive”.
For `CN1C[C@H](C(=O)N[C@]2(C)O[C@@]3(O)[C@@H]4CCCN4C(=O)[C@H](Cc4ccccc4)N3C2=O)C[C@@H]2c3cccc4[nH]cc(c34)C[C@H]21`, the Potency was 30.9 µM (active).
With `OC[C@]1(O)OC[C@@H](O)[C@H](O)[C@@H]1O` the Potency was “inactive”.
For `O=C(O)P(=O)(O)O`, the Potency was “inactive”.
For `c1ccc2c(c1)CCc1ccccc1N2`, the Potency was “inactive”.
In the case of `CC1(C)C(=O)N(Cl)C(=O)N1Cl`, the Potency is reported as “inactive”.
Potency is the fitted concentration of half-maximal effect.
